# Results: PubChem BioAssay
# Target: Streptavidin (Streptomyces avidinii) (UniProt P22629)
# Test: streptavidin binders on small-molecule microarray, primary screen, artefact control for SMM compound annotation, biophysical, 635/667 nm fluorescence (AID 1147);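 further: signal reflects streptavidin binding to arrayed compounds as a control protein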
# Conditions: streptavidin binding, higher = more signal
# Streptavidin (Streptomyces avidinii), sequence (P22629 whole entry, looked up): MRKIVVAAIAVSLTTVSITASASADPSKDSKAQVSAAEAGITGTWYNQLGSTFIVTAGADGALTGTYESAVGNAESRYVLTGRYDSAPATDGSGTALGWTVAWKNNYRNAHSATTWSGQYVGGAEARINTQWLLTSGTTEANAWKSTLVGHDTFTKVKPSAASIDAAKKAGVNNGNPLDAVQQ
row,Compound,composite z-score
1,COc1cc(COC(C)=O)ccc1OC(C)=O,-0.114
2,CN1C(=O)C2C=CC(C(O)C#Cc3ccccc3)N(N3CCCCC3)C2C1=O (stereo unspecified),0.762
3,NC(=O)NCC#Cc1ccc2c(c1)[C@]1(C(=O)N2)[C@H](C(N)=O)[C@H]2C(=O)O[C@H](c3ccccc3)[C@H](c3ccccc3)N2[C@@H]1c1ccc(O)cc1,-0.104
4,CO[C@H]1O[C@H](CO)[C@@H](OC(=O)Nc2ccc(Oc3ccccc3)cc2)[C@H](OC(=O)Nc2ccc3c(c2)OCO3)[C@H]1OC(=O)Nc1ccc2c(c1)OCO2,0.412
5,CC(C)NC(=O)[C@@H]1c2ccccc2C(=O)N(C2Cc3ccccc3C2)[C@H]1c1ccc(CO)cc1,0.251
6,CCCc1cc2c(n1Cc1cc(F)cc(F)c1)C(C)C1CN(C(=O)c3ccccc3)C(C)(C(=O)OC)C21 (stereo unspecified),1.4
7,[N-]=[N+]=Nc1ccccc1[C@@H]1OC(c2ccc(OCCCO)cc2)=N[C@]1(CCS(=O)(=O)c1ccccc1)C(N)=O,2.03
8,O=C1c2ccccc2[C@](Cc2ccccc2I)(C(=O)NCCN2CCOCC2)[C@H](c2ccc(CO)cc2)N1Cc1ccccc1Cl,0.851
9,O=C(N1CCCCC1)[C@]1(Cc2ccccc2)N=C(c2ccc(OCCCO)cc2)O[C@@H]1c1ccccc1,0.997
10,CC(=O)NCCCC[C@@H]1NC(=O)[C@H]2C[C@@H](C(=O)NCCCCCCNC(=O)CS)[C@@H](c3ccc(O)cc3)N2C1=O,-1.22
11,O=C(CS)NCCCCCCNC(=O)[C@@H]1C[C@@H]2C(=O)NCC(=O)N2[C@@H]1c1cccc(OCCO)c1,0.0478
12,CC[C@@H]1C=C(C(=O)O)[C@H](c2ccc(Br)cc2)N1S(=O)(=O)c1ccc(C)cc1,0.791
13,CCOC(=O)C[C@H]1[C@H](OC(=O)c2ccccc2-c2ccccc2)[C@@H](NC(=O)CC(C)C)c2cc(OCCCO)ccc2N1C(=O)Cc1ccc(OC)cc1,0.0802
14,CCCC[C@@H]1C[C@H]1[C@@H](NC(=O)c1cccs1)c1ccc(-c2ccccc2)cc1,0.0523
15,COc1ccc(-c2cc3c(c(-c4ccc(Oc5ccccc5)cc4)n2)[Si](C(C)C)(C(C)C)OC3)cn1,0.114
16,CC(C)C(=C=CC[C@@H](O)c1ccc(OCCO)cc1)C[C@@H](O)COCc1ccccc1,-0.0104

# Tested on: not listed separately
# Test: small-molecule binders of probe aInhba, primary screen, biochemical, small-molecule microarray, 635/667 nm fluorescence (AID 1148);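 further: score merges 667nm spot fluorescence with signal-to-noise for antibody binding to printed compounds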
# Conditions: higher = more signal
row,Compound,composite z-score
1,CCC(CC)C(O)C1C=CC2C(=O)NC(=O)C2N1Nc1ccc(Cl)cc1Cl (stereo unspecified),0.225
2,C=C(CCCC)/C(=C/C[C@@H](OC(=O)c1ccncc1)c1ccc(OCCO)cc1)c1cc(C(=O)OC)ccc1OC,-0.128
3,CO[C@H]1O[C@H](CO)[C@@H](OC(=O)Nc2cccc(F)c2)[C@H](OC(=O)Nc2ccccc2)[C@@H]1OC(=O)Nc1ccccc1,0.289
4,C=C(COC)C(=O)CC[C@@H](OC(C)=O)c1ccc(CO)o1,0.138
5,COC(=O)[C@H](Cc1ccccc1)N1CC2=C[C@@H](C3CC3)n3c(=O)n(C)c(=O)n3[C@H]2[C@@H]1[C@@H](O)Cc1ccccc1,-0.0589
6,C=C[C@H](CO[Si](CC)(CC)CC)N(Cc1ccc(OC(C)=O)c(OC)c1)S(=O)(=O)c1ccc(Br)cc1,0.403
7,C=CCOC(=O)[C@H]1[C@@H]2C(=O)O[C@@H](c3ccccc3)[C@@H](c3ccccc3)N2[C@@H](c2ccc(OCCOC(=O)[C@H]3C[C@H]4C(=O)N[C@@H](CCCCNC(C)=O)C(=O)N4[C@H]3c3ccc(O)cc3)cc2)[C@]12C(=O)Nc1ccc(I)cc12,0.098
8,CC(C)C(O)C1C=CC2C(=O)NC(=O)C2N1Nc1ccc(Cl)cc1Cl (stereo unspecified),-0.0791
9,COc1ccc([Si](C)(C)[C@H]2[C@H](CCO)O[C@@]3(C(=O)N(Cc4ccc(N(C=O)c5ccccc5)cc4)c4ccccc43)[C@@H]2C)cc1,-0.157
10,CC(C)C(O)C1C=CC2C(=O)N(c3ccccc3)C(=O)C2N1Nc1ccc([N+](=O)[O-])cc1 (stereo unspecified),0.726
11,CC(C)C[C@@H]1NC(=O)[C@H](C(C)C)NC(=O)[C@@]23C(=O)N[C@@H](Cc4ccccc4)C2[C@H](C)[C@@]2(C)O[C@H]2C3/C=C/CC/C=C/CNC1=O (stereo partly specified),0.399
12,CC1(C)[C@@H]2CC(C(O)C3C=CC4C(=O)N(c5ccccc5)C(=O)C4N3Nc3ccc([N+](=O)[O-])cc3)=C[C@H]1C2 (stereo partly specified),0.0179
13,COc1ccccc1CN1C(=O)c2ccccc2[C@@]2(Cc3ccccc3N(CC(C)C)C2=O)[C@@H]1c1ccc(CO)cc1,0.027
14,CC1CC/C=C\[C@H]2OC34C=CCN(C(C)(C)C)C(=O)[C@H]3N(C(C)CO)C(=O)[C@@H]4C2C(=O)O1 (stereo partly specified),-0.128
15,O=C(NCCO)C1=C[C@H](Oc2ccccc2I)[C@@H](O)[C@H](N(Cc2ccco2)C(=O)Cc2ccccc2)C1,-0.202
16,CN(C)CCCC[C@@H]1NC(=O)[C@H]2C[C@@H](C(=O)NCCCCCCN)[C@@H](c3ccc(O)cc3)N2C1=O,0.308
17,COC(=O)C(CC#Cc1ccc2c(c1)[C@]1(C(=O)N2)[C@H](c2ccc(OCCO)cc2)N2[C@H](c3ccccc3)[C@H](c3ccccc3)OC(=O)[C@H]2[C@@H]1C(=O)N1CCc2cc(OC)c(OC)cc2C1)C(=O)OC,0.542
18,[N-]=[N+]=Nc1ccccc1[C@H]1OC(c2ccc(OCCCO)cc2)=N[C@@]1(CCS(=O)(=O)c1ccccc1)C(N)=O,0.668

row,Compound,composite z-score
1,COC(=O)[C@@]1(Cc2ccc(F)cc2)[C@H]2c3cc(C(=O)N(C)C)n(Cc4ccccc4)c3C[C@H]2CN1C(=O)c1ccccc1,0.218
2,COc1cc(COC(C)=O)ccc1OC(C)=O,0.257
3,CN1C(=O)C2C=CC(C(O)C#Cc3ccccc3)N(N3CCCCC3)C2C1=O (stereo unspecified),1.1
4,NC(=O)NCC#Cc1ccc2c(c1)[C@]1(C(=O)N2)[C@H](C(N)=O)[C@H]2C(=O)O[C@H](c3ccccc3)[C@H](c3ccccc3)N2[C@@H]1c1ccc(O)cc1,1.34
5,CO[C@H]1O[C@H](CO)[C@@H](OC(=O)Nc2ccc(Oc3ccccc3)cc2)[C@H](OC(=O)Nc2ccc3c(c2)OCO3)[C@H]1OC(=O)Nc1ccc2c(c1)OCO2,0.443
6,CC(C)NC(=O)[C@@H]1c2ccccc2C(=O)N(C2Cc3ccccc3C2)[C@H]1c1ccc(CO)cc1,-0.128
7,CCCc1cc2c(n1Cc1cc(F)cc(F)c1)C(C)C1CN(C(=O)c3ccccc3)C(C)(C(=O)OC)C21 (stereo unspecified),0.786
8,[N-]=[N+]=Nc1ccccc1[C@@H]1OC(c2ccc(OCCCO)cc2)=N[C@]1(CCS(=O)(=O)c1ccccc1)C(N)=O,0.207
9,O=C1c2ccccc2[C@](Cc2ccccc2I)(C(=O)NCCN2CCOCC2)[C@H](c2ccc(CO)cc2)N1Cc1ccccc1Cl,0.62
10,O=C(N1CCCCC1)[C@]1(Cc2ccccc2)N=C(c2ccc(OCCCO)cc2)O[C@@H]1c1ccccc1,0.0074
11,CC(=O)NCCCC[C@@H]1NC(=O)[C@H]2C[C@@H](C(=O)NCCCCCCNC(=O)CS)[C@@H](c3ccc(O)cc3)N2C1=O,0.0074
12,O=C(CS)NCCCCCCNC(=O)[C@@H]1C[C@@H]2C(=O)NCC(=O)N2[C@@H]1c1cccc(OCCO)c1,-0.613
13,CC[C@@H]1C=C(C(=O)O)[C@H](c2ccc(Br)cc2)N1S(=O)(=O)c1ccc(C)cc1,0.222
14,CCOC(=O)C[C@H]1[C@H](OC(=O)c2ccccc2-c2ccccc2)[C@@H](NC(=O)CC(C)C)c2cc(OCCCO)ccc2N1C(=O)Cc1ccc(OC)cc1,-0.179
15,CCCC[C@@H]1C[C@H]1[C@@H](NC(=O)c1cccs1)c1ccc(-c2ccccc2)cc1,0.0541
16,COc1ccc(-c2cc3c(c(-c4ccc(Oc5ccccc5)cc4)n2)[Si](C(C)C)(C(C)C)OC3)cn1,0.038
17,CC(C)C(=C=CC[C@@H](O)c1ccc(OCCO)cc1)C[C@@H](O)COCc1ccccc1,-0.0762
